From PubChem BioAssay (EPA / NIEHS)
More than one record can exist for a structure, and the calls need not agree. Calls of active or inactive are those of the source. Rule for the calls: active = hit-call score of the fitted dose curve at least 0.9, where 1 is the maximum; inactive = score below 0.9.

Experiment: BSK_3C_VCAM1: BioMAP Diversity Plus: 3C Assay for Vascular cell adhesion molecule 1 (VCAM1) Biomarker Activity (AID 2282999)
Details: BioMAP 3C HUVEC, VCAM1 ELISA, cytokine-stimulated; actives raise or lower the signal
Description: BSK_3C is a cell-based, multiplexed-readout assay that uses umbilical vein endothelium, a human vascular primary cell, with measurements taken at 24 hours after chemical dosing in a 96-well plate.BSK_3C_VCAM1 is an assay component measured in the BSK_3C assay. It measures VCAM-1 antibody related to regulation of gene expression using ELISA technology.Data from the assay component BSK_3C_VCAM1 was analyzed into 1 assay endpoint. This assay endpoint, BSK_3C_VCAM1, was analyzed with bidirectional fitting relative to DMSO as the negative control and baseline of activity. Using a type of binding reporter, gain or loss-of-signal activity can be used to understand changes in the signaling as they relate to the gene VCAM1. Furthermore, this assay endpoint can be referred to as a primary readout, because this assay has produced multiple assay endpoints where this one serves a signaling function. To generalize the intended target to other relatable targets, this assay endpoint is annotated to the cell adhesion molecules intended target family, where the subfamily is Immunoglobulin CAM.
The levels of cell surface (or secreted, indicated by the prefix "s") biomarker endpoints were measured by ELISA. Overt cytotoxicity to cells in confluent adherent cultures (all systems other than the BT system) was assessed by measuring total protein levels using sulforhodamine B (SRB) staining in parallel cultures at the time of biomarker measurements, indicated as SRB endpoints. For proliferation assays for adherent cell types, individual cell types are cultured at sub-confluence and relative cell numbers quantified by SRB staining at time points optimized for each system (48 h: 3C and CASM3C systems; 72 h: BT and HDF3CGF systems; 96 h: SAg system). SRB was performed by staining cells with 0.1% SRB after fixation with 10% TCA and reading wells at 560 nm.Viability and proliferation of PBMC (T cells) was quantified by Alamar Blue reduction for the SAg and BT systems. For PBMC viability (referred to as PBMC Cytotoxicity within the assay endpoint names), cells were plated (75,000/well in a 96-well plate) and then chemical samples added for 1 h before addition of activators, SEB and TSST-1 (20 ng/mL final concentration each). Cells were incubated for 90 h. Then, Alamar Blue (20 uL/well) (Invitrogen, Cat DAL1100) was added for 6 h, and the plates were read with a fluorescence microplate reader at 546/580 nm (excitation/emission). For PBMC proliferation, cells were plated and activated as above but incubated for only 16 h prior to addition of Alamar Blue. Plates were read after 6 h.

Q: With `C[C@]12C=CC3=C4CCC(=O)C=C4CC[C@H]3[C@@H]1CC[C@@H]2O` as the compound, how does the AC50 read?
A: 9.42 µM (active)

Q: Which outcome does the source give for `c1ccc(N=Nc2ccccc2)cc1` here?
A: inactive

Q: With `CC(C)(C)OOC(C)(C)CCC(C)(C)OOC(C)(C)C` as the compound, how does the outcome read?
A: inactive

Q: Which outcome does the source give for `CC(C)N(Cc1ccccc1)C(=O)C(C)(C)C` here?
A: inactive

Q: For `CN(C)c1ccccc1`, which outcome is on record?
A: inactive

Q: For `N#CC(Br)Br`, which outcome is on record?
A: inactive

Q: With `ClCCOCCCl` as the compound, how does the outcome read?
A: inactive

Q: With `Oc1ccccc1Cl` as the compound, how does the outcome read?
A: inactive

Q: With `CCCSC(=O)N(CCC)CCC` as the compound, how does the outcome read?
A: inactive

Q: For `CCCCCCCCOC(=O)c1ccc(C(=O)OCCCCCCCC)c(C(=O)OCCCCCCCC)c1`, which outcome is on record?
A: inactive

Q: Which outcome does the source give for `c1ccc2c(c1)-c1cccc3cccc-2c13` here?
A: inactive

Q: Which outcome does the source give for `OCCCBr` here?
A: inactive

Q: Which AC50 does the source give for `CC(C)(OOC(C)(C)c1ccccc1)c1ccccc1` here?
A: 27.7 µM (active)

Q: For `Cc1ccc(N=C=O)cc1N=C=O`, which outcome is on record?
A: inactive

Q: For `CC(C)COC(=O)c1ccccc1C(=O)OCC(C)C`, which AC50 is on record?
A: 26.8 µM (active)

Q: Which outcome does the source give for `COC(=O)c1ccccc1N` here?
A: inactive

Q: Which outcome does the source give for `CS(=O)(=O)NC(=O)c1cc(Oc2ccc(C(F)(F)F)cc2Cl)ccc1[N+](=O)[O-]` here?
A: inactive

Q: For `CCNS(=O)(=O)C(F)(F)C(F)(F)C(F)(F)C(F)(F)C(F)(F)C(F)(F)C(F)(F)C(F)(F)F`, which outcome is on record?
A: inactive

Q: And the AC50?
A: 14.8 µM (active)

Q: With `O=P(OCCCl)(OCCCl)OCCCl` as the compound, how does the outcome read?
A: inactive

Q: For `O=Cc1ccco1`, which outcome is on record?
A: inactive

Q: For `Cc1ccc([N+](=O)[O-])cc1`, which outcome is on record?
A: inactive

Q: Which outcome does the source give for `OCCCl` here?
A: inactive

Q: With `O=C(O)C1C2CCC(O2)C1C(=O)O` (stereo not given) as the compound, how does the AC50 read?
A: 21 µM (active)

Q: With `COc1cc(C=O)cc2c1[C@H](COC(N)=O)[C@]1(OC(C)=O)ON2C[C@H]2[C@@H]1N2C(C)=O` as the compound, how does the AC50 read?
A: 22.1 µM (active)

Q: For `O=C(N[C@H](c1ccccc1)[C@@H]1CN2CCC1CC2)c1c(Cl)ccc(C(F)(F)F)c1Cl`, which outcome is on record?
A: inactive

Q: Which outcome does the source give for `CCCCC(CC)COC(=O)c1ccc(C(=O)OCC(CC)CCCC)c(C(=O)OCC(CC)CCCC)c1` (stereo not given) here?
A: inactive

Q: Which outcome does the source give for `Brc1ccc(Oc2ccccc2)cc1` here?
A: inactive

Q: With `CN(C)[C@@H]1C(=O)C(C(N)=O)=C(O)[C@@]2(O)C(=O)C3=C(O)c4c(O)cccc4[C@@](C)(O)[C@H]3C[C@@H]12` as the compound, how does the outcome read?
A: inactive

Q: For `Clc1ccc(Cl)c(Cl)c1`, which outcome is on record?
A: inactive

Q: With `CO[C@@H]1[C@H](OC(=O)NC(=O)CCl)CC[C@]2(CO2)[C@H]1[C@@]1(C)O[C@@H]1CC=C(C)C` as the compound, how does the AC50 read?
A: 6.87 µM (active)

Q: For `CC(C)(C)C(O)(CCc1ccc(Cl)cc1)Cn1cncn1` (stereo not given), which outcome is on record?
A: inactive

Q: With `ClC1=C(Cl)C2(Cl)C3C(Cl)C=CC3C1(Cl)C2(Cl)Cl` (stereo not given) as the compound, how does the AC50 read?
A: 30.8 µM (active)

Q: For `Cc1ccc(N)cc1`, which outcome is on record?
A: inactive

Q: For `CCOc1cccc(C2(N3CCN(c4ccccc4)CC3)CCC(C)CC2)c1` (stereo not given), which outcome is on record?
A: inactive

Q: For `ClC1=C(Cl)[C@]2(Cl)[C@H]3[C@H]([C@@H]4C=C[C@H]3C4)[C@@]1(Cl)C2(Cl)Cl`, which AC50 is on record?
A: 28.7 µM (active)

Q: For `O=C(Nc1ccccc1)c1ccccc1I`, which outcome is on record?
A: inactive

Q: With `Cn1cc(-c2ccccc2)c(=O)c(-c2cccc(C(F)(F)F)c2)c1` as the compound, how does the outcome read?
A: inactive

Q: Which outcome does the source give for `[O-][Cl+]O` here?
A: inactive

Q: For `C1=Cc2cccc3cccc1c23`, which outcome is on record?
A: inactive
